The sample as a whole holds a higher share of hits than the screen did.
ROS inducer – cancer cell ROS induction. U2OS ROS induction, H2DCF-DA fluorescence. 46,000 tested, 2% active. AID 624156. ROS induction (% of piperlongumine), % at 10 µM; in the data active = ROS induction above about 79%, passing the limit was not always enough;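 also: 0% = DMSO vehicle median and 100% = reference compound median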
* = called active by the depositor.

SMILES | ROS inducer
COc1ccc(S(=O)(=O)N(C)C[C@H]2Oc3ccc(NC(=O)Nc4ccc(F)cc4)cc3CC(=O)N([C@@H](C)CO)C[C@H]2C)cc1 | 5.1
Cc1oc2c(c1C(=O)NCc1ccccc1)C(=O)c1ccccc1C2=O | 56.6
COCCOC(=O)N1C(=O)[C@@]2(c3ccccc31)[C@H](C(=O)NC[C@H](O)c1ccccc1)[C@H]1C(=O)O[C@H](c3ccccc3)[C@H](c3ccccc3)N1[C@@H]2c1ccc(OCCO)cc1 | 83.8*
CCOc1ccccc1NC(=O)CSc1nc(N)cc(=O)[nH]1 | -9.9
C[C@@H]1CN([C@@H](C)CO)C(=O)Cc2cc(NC(=O)C3CCCCC3)ccc2O[C@@H]1CN(C)C(=O)Nc1cccc2ccccc12 | 8.8
Cc1nc2ccccn2c1-c1csc(Nc2cccc(C(=O)O)c2)n1 | 2.4
Cc1ccc(-c2nnc(N3CCOCC3)c3ccccc23)cc1S(=O)(=O)NC(C)(C)CO | -6.6
O=C(CN1C(=O)c2ccccc2C1=O)Nc1ccc(NC(=O)c2ccco2)cc1 | -39.7
COC(=O)CNC(c1ccccc1)c1cc(Br)ccc1N=Cc1ccccc1O (centres undefined) | 1.8
C[C@H]1CN([C@@H](C)CO)C(=O)c2cc(NC(=O)Nc3ccc4c(c3)OCO4)ccc2O[C@@H]1CN(C)C(=O)NC1CCCCC1 | -5.9
Cc1cc(=O)oc2cc(OC(C)C(=O)NCC3CCCO3)ccc12 (centres undefined) | -6.0
COc1ccccc1/C=C1\SC(=O)N(CCC(=O)N2c3ccccc3Sc3ccccc32)C1=O | 9.9
COc1ccccc1NC(=O)CSc1ncccn1 | -1.3
C[C@@H]1CN([C@@H](C)CO)C(=O)c2cccc(NC(=O)c3cnccn3)c2O[C@@H]1CN(C)C(=O)Nc1ccc2c(c1)OCO2 | -4.3
C[C@@H]1CN([C@H](C)CO)C(=O)Cc2cc(NC(=O)C3CC3)ccc2O[C@H]1CN(C)Cc1ccc(Oc2ccccc2)cc1 | 19.6
Cc1ccc(S(=O)(=O)Nc2ccc3c(c2)C(=O)N([C@H](C)CO)C[C@@H](C)[C@@H](CN(C)C(=O)NC2CCCCC2)O3)cc1 | 9.4
C[C@H](CO)N1C[C@H](C)[C@H](CN(C)Cc2ccc(F)cc2)Oc2ncc(-c3cccc(F)c3)cc2C1=O | 22.6
COC(=O)C(CC#Cc1ccc2c(c1)[C@]1(C(=O)N2)[C@H](c2ccc(OCCO)cc2)N2[C@H](c3ccccc3)[C@H](c3ccccc3)OC(=O)[C@H]2[C@@H]1C(=O)N1CCc2cc(OC)c(OC)cc2C1)C(=O)OC | 131.8*
O=C1O[C@H](c2ccccc2)[C@H](c2ccccc2)N2[C@H]1[C@@H](C(=O)N1CCN(c3ncccn3)CC1)[C@]1(C(=O)Nc3ccccc31)[C@H]2c1ccccc1OCCO | 169.9*
CC(C)NC(=O)N(C)C[C@@H]1Oc2ccc(NC(=O)NC3CCCCC3)cc2CC(=O)N([C@H](C)CO)C[C@H]1C | 4.1
COCCOC(=O)N1C(=O)[C@@]2(c3cc(C#Cc4ccc(OC)cc4)ccc31)[C@H](c1ccc(O)cc1)N1[C@H](c3ccccc3)[C@H](c3ccccc3)OC(=O)[C@H]1[C@@H]2C(=O)NC[C@H](O)c1ccccc1 | 16.6
O=C(Nc1ccc(-c2nc3ccccc3[nH]2)cc1)c1ccc(-c2ccccc2)cc1 | -6.7
COc1ccc(NC(=O)N(C)C[C@@H]2Oc3ccc(NS(=O)(=O)c4ccc(F)cc4)cc3C(=O)N([C@H](C)CO)C[C@H]2C)cc1 | -3.1
O=C(O)C1CCCN1C(=O)OCC1c2ccccc2-c2ccccc21 (centres undefined) | 49.5
CN1C2=C(C(=O)CC(C)(C)C2)C(c2ccccc2OCC(=O)Nc2ccc(F)cc2)C2=C1CC(C)(C)CC2=O | 134.2*
SMILES | ROS inducer
O=C(COc1ccc([N+](=O)[O-])cc1)Nc1cccnc1 | 0.1
COc1ccc(NC(=O)N(C)C[C@H]2Oc3ccc(NC(=O)C4CC4)cc3CC(=O)N([C@H](C)CO)C[C@H]2C)cc1 | -15.5
NC(=O)[C@H]1[C@@H]2C(=O)O[C@@H](c3ccccc3)[C@@H](c3ccccc3)N2[C@@H](c2ccc(OCCO)cc2)[C@]12C(=O)Nc1ccc(C#CC3=CCCCC3)cc12 | 28.4
COc1cc(NC(=O)Cn2nnc(-c3ccccc3Cl)n2)cc(OC)c1OC | 0.9
N#CC1=C(N)C(C#N)(C#N)C2(C(=O)N(Cc3ccccc3)c3ccccc32)C2CCCC=C12 (centres undefined) | 126.5*
C[C@@H]1CCCCO[C@@H](CN(C)C(=O)Nc2ccc(C(F)(F)F)cc2)[C@@H](C)CN([C@H](C)CO)C(=O)c2cc(N(C)C)ccc2O1 | 66.0
COC(=O)C(CC#Cc1ccc2c(c1)[C@]1(C(=O)N2)[C@H](c2ccccc2OCCO)N2[C@H](c3ccccc3)[C@H](c3ccccc3)OC(=O)[C@H]2[C@@H]1C(=O)N1CCN(c2ncccn2)CC1)C(=O)OC | 99.0*
N=c1c(S(=O)(=O)c2ccccc2)cc2c(=O)n3ccccc3nc2n1C1CCCC1 | 83.0*
CNC[C@@H]1Oc2ccc(NC(=O)Nc3ccccc3)cc2C(=O)N([C@@H](C)CO)C[C@@H]1C | 5.8
COc1ccc([Si](C)(C)[C@H]2[C@H](CCn3cc(CCO)nn3)O[C@@]3(C(=O)N(Cc4ccc(N5CCC5=O)cc4)c4ccccc43)[C@@H]2C)cc1 | 80.0*
O=c1ccc(Oc2nc(N3CCCCC3)nc(N3CCOCC3)n2)n[nH]1 | 16.6
C[C@H]1CN([C@@H](C)CO)C(=O)c2cccc(N(C)C)c2O[C@@H]1CN(C)S(=O)(=O)c1ccccc1 | 3.0
COc1ccc([Si](C)(C)[C@H]2[C@H](CCO)O[C@@]3(C(=O)N(Cc4ccccc4)c4ccc(NC(C)=O)cc43)[C@@H]2C)cc1 | 45.8
COc1ccccc1-c1c(C(F)(F)F)oc2cc(OCC(=O)Nc3cc(C)ccc3C)ccc2c1=O | 31.2
CC(C)C[C@@H]1NC(=O)[C@H]2C[C@@H](C(=O)NCc3ccc(F)cc3)[C@@H](c3ccc(O)cc3)N2C1=O | -2.5
C[C@@H]1CN([C@@H](C)CO)C(=O)c2cccc(NC(=O)C3CCOCC3)c2O[C@@H]1CN(C)Cc1ccc(Oc2ccccc2)cc1 | 10.5
C[C@H](CO)N1C[C@H](C)[C@H](CN(C)Cc2ccccc2)Oc2ccc(NS(=O)(=O)c3ccc(F)cc3)cc2C1=O | 7.9
COCCOC(=O)N1C(=O)[C@@]2(c3cc(C#CCC(C(=O)OC)C(=O)OC)ccc31)[C@H](c1ccccc1OCCO)N1[C@H](c3ccccc3)[C@H](c3ccccc3)OC(=O)[C@H]1[C@@H]2C(N)=O | 406.9*
C[C@H]1CN([C@@H](C)CO)C(=O)Cc2cc(N(C)C)ccc2O[C@H]1CN(C)Cc1ccc(C(=O)O)cc1 | -8.2
C[C@H](CO)N1C[C@H](C)[C@H](CN(C)S(=O)(=O)c2ccccc2)Oc2ccc(NS(=O)(=O)c3cccs3)cc2C1=O | 2.4
CCOC(=O)c1cc(-c2ccnn2S(=O)(=O)c2cccc(C(F)(F)F)c2)on1 | 183.9*
COc1ccc(CCNC(=O)c2ccc3c(=O)n(CC4CCCO4)c(=S)[nH]c3c2)cc1OC (centres undefined) | 3.4
C[C@@H]1CN([C@H](C)CO)C(=O)Cc2cc(NS(=O)(=O)c3ccc(Cl)cc3)ccc2O[C@@H]1CN(C)Cc1ccc(C(=O)O)cc1 | 12.4
COc1ccc(CN(C)C[C@@H]2OCCCC[C@@H](C)Oc3ccc(NC(=O)Nc4ccc5c(c4)OCO5)cc3C(=O)N([C@H](C)CO)C[C@@H]2C)cc1 | -10.5
COc1ccc(NC(=O)N(C)C[C@@H]2Oc3ccc(NC(=O)C4CC4)cc3CC(=O)N([C@H](C)CO)C[C@H]2C)cc1 | 119.6*

Screening data from PubChem.
